GIRK2 act: Activators of human GIRK2-containing channels | P48051 | HEK293 GIRK2/NPY4 cells, thallium flux fluorescence | activation (% efficacy), % for hits at 37.5 µM | 34,000 tested, under 10 active | AID 1259324;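 active = primary screen hit, no activity in plain HEK293 cells, and in GIRK2-only cells above 5% efficacy rising with concentration; inactive = the rest, including fluorescent compounds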;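 also: efficacy is normalized control-subtracted fluorescence 15 s after thallium addition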
GluA2 TARP mod: GluA2-stargazin AMPA receptor complex modulation | actives 3.5% (n = 40,000) | calls only at 30 µM | HEK293 GluA2+stargazin, membrane potential dye (FDSS), glutamate EC50; hits were called plate by plate, in both directions;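 active = any of four per-well response measures lying three or more SD from its plate-wide compound average, in either direction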
* marks the source's active call; other numbers are inactive results; i = inactive; . = no result shown; + = active, no number. The entries come from a sample that favours hits as a whole.

SMILES | GIRK2 act | GluA2 TARP mod
COc1ccc(C2(CNC(=O)c3cn(C)nc3OC)CCCC2)cc1 | i | i
COc1cccc(C(=O)Nc2ccc3nc(-c4ccc(C)cc4)cc(N4CCOCC4)c3c2)c1 | . | i
CCOC(=O)c1ccc(S(=O)(=O)NCCOc2ccc(-c3ccc(OC)cc3)nn2)cc1 | i | i
COc1cc(C(=O)Nc2cc3c4c(c2)CC(=O)N4CCC3)cc(OC)c1OC | i | i
CCOC(=O)C1C(=O)CC(C)(O)C(C(=O)OCC)C1c1cccs1 (stereo unspecified) | i | i
CCCCc1cnc2c(c1SCC(=O)Nc1nnc(CC)s1)c(=O)n(C)c(=O)n2C | . | i
CCC(CC)C(=O)N1CCN(c2ncnc3c2nnn3-c2cccc(OC)c2)CC1 | . | +
COCCn1nc(-c2ccc3c(c2)OCO3)ccc1=O | i | +
O=C(Nc1onc2c1CSC2)c1cnc2ccccc2n1 | i | i
COc1ccccc1OCC(O)CN1CC(C)CC(C)C1 (stereo unspecified) | i | i
O=C(NCc1ccco1)C(=O)Nc1c2c(nn1-c1cccc(Cl)c1)CS(=O)(=O)C2 | i | i
CN(C)c1ccc(N2CCN(C(=O)c3ccc(S(N)(=O)=O)cc3)CC2)nn1 | i | +
COc1cc([N+](=O)[O-])ccc1NC(=O)c1ccc(=O)n(Cc2cccc(Cl)c2)c1 | i | +
O=C(Cc1csc(Nc2ccccc2)n1)NCCc1c[nH]c2ccccc12 | i | +
COc1cccc(NC(=O)CSc2nnc(-c3ccc(OC)c(OC)c3)n2N)c1 | i | i
CCOc1cc(C)c(Cl)cc1S(=O)(=O)N1CCCCC1CC (stereo unspecified) | . | +
CSc1ccccc1NC(=O)C(=O)NCC1CCN(C)CC1 | i | i
CCc1ccc(S(=O)(=O)NCCNc2cc(N3CCOCC3)nc(C)n2)cc1 | i | .
COC(=O)c1c(NC(=O)c2cc(C)no2)sc2c1CC(C)(C)NC2(C)C | i | .
Cn1c(=O)c2cc(C(=O)NCCCn3ccnc3)sc2n(C)c1=O | i | +
O=C(NCCOc1cccc(C(F)(F)F)c1)c1ccc(Cl)c([N+](=O)[O-])c1 | i | i
CCC(C(=O)NCCCn1cccc1)c1ccccc1 (stereo unspecified) | i | i
O=C(CSc1nc(-c2ccccc2)nc2c1CCCC2)N1CCOCC1 | . | +
O=C(Nc1ccc2c(c1)CN(C(=O)c1cccs1)CC2)c1cnccn1 | i | +
CC(C)NC(=O)CSc1nnc(N2CCN(c3ccc(F)cc3)CC2)s1 | i | +
SMILES | GIRK2 act | GluA2 TARP mod
O=C(NCCn1ncc2c(N3CCN(c4ncccn4)CC3)ncnc21)c1cc2ccccc2o1 | . | i
COc1ccc(C(=O)Nc2nnc(-c3ccncc3)o2)cc1OC | . | +
CCOc1cccc2sc(N(Cc3ccccn3)C(=O)c3nn(C)cc3C)nc12 | i | +
CCOC(=O)c1ccc2nc(NC(=O)c3ccn(C)n3)sc2c1 | i | +
COc1cccc(C(=O)NCc2ccc3[nH]c4c(c3c2)CCCC4)c1 | . | i
Cc1nc(N2CCN(CCO)CC2)nc(Nc2ccc(F)cc2)c1[N+](=O)[O-] | i | +
Cc1ccc(C)c(Cn2c(=O)c3c(nc4oc(-c5ccc(F)cc5)cn43)n(C)c2=O)c1 | . | i
O=S(=O)(c1ccccc1F)N1CCN(c2ccc3nnc(-c4ccco4)n3n2)CC1 | i | +
COc1ccc(C(CNC(=O)c2ccc3ccccc3c2)N2CCOCC2)cc1 (stereo unspecified) | . | +
c1ccc(CNc2nc(N3CCOCC3)nc3ccccc23)cc1 | . | +
COc1ccc(S(=O)(=O)CC(=O)Nc2nc3ccc([N+](=O)[O-])cc3s2)cc1 | i | i
O=C(NCC(O)(c1cccs1)C1CC1)C1(c2ccc(Cl)cc2)CCCC1 (stereo unspecified) | i | i
Cc1cc(C)c(S(=O)(=O)NC(C)C)cc1N(C)S(=O)(=O)c1ccc(Cl)cc1 | . | i
Cc1cccc(NC(=O)c2cc3c(=O)n(C)c(=O)n(C)c3s2)c1C | i | i
CC(=O)N1CCc2c(sc(NC(=O)c3cc(C)n(C)n3)c2-c2nc3ccccc3s2)C1 | i | +
CC(=O)c1ccc(N2CCN(C(=O)c3ccc(Cn4c(=O)[nH]c5ccccc5c4=O)cc3)CC2)cc1 | i | i
CC(Oc1ccccc1)C(=O)Nc1cccc(-c2cnc3n2CCC3)c1 (stereo unspecified) | i | i
O=C(CC1SC(=O)N(Cc2ccccc2)C1=O)Nc1ccc([N+](=O)[O-])cc1 (stereo unspecified) | i | +
Cc1ccnc(SCCn2c(N3CCOCC3)nc3c2c(=O)n(C)c(=O)n3C)n1 | . | +
Cc1cccc(NC(=O)c2ccc(=O)n(Cc3cccc(Cl)c3)c2)c1C | i | i
CCOC(=O)CCC(=O)N1CCN(C(=O)C2CC2c2cccs2)CC1 (stereo unspecified) | i | i
CC(Oc1ccccc1F)C(=O)NCCCn1nc(-c2ccco2)ccc1=O (stereo unspecified) | i | +
CCCc1c(C(=O)Nc2ccccc2F)nnn1-c1ccc(C)cc1 | i | i
NC(=O)c1nc(-c2cnccn2)no1 | i | i
Cc1cc2nc(NC(=O)c3ccc(S(=O)(=O)C(C)C)cc3)sc2cc1C | i | i
SMILES | GIRK2 act | GluA2 TARP mod
O=C(CCc1csc(NC(=O)c2ccc[nH]c2=O)n1)NCc1ccc(F)cc1 | i | +
COc1cc([N+](=O)[O-])cc2sc(NC(=O)CCCS(=O)(=O)c3ccccc3)nc12 | i | +
CCCOc1ccc(S(=O)(=O)NCC2CCN(C3CCCC3)CC2)cc1 | i | +
Cc1cc(NC(=O)C(=O)NCCCN2CCOC(c3ccccc3)C2)no1 (stereo unspecified) | i | .
Cc1ccc(OCC(=O)N2CCN(c3ccc4nncn4n3)CC2)cc1C | i | i
Nc1c2c(nc3c4c(nn13)CCC4)CCC2 | i | i
CC1=NN(c2ccccc2)C(=O)C1C(=O)c1ccc(S(=O)(=O)N2CCCCC2)cc1 (stereo unspecified) | i | i
O=C(c1ccc2c(c1)OCCO2)N(Cc1ccncc1)c1nc2c(F)cccc2s1 | i | i
O=C(NCc1ccccc1)Nc1ccc2c(c1)CN(C(=O)C1CC1)CC2 | i | i
O=S(=O)(c1cccs1)N1CCN(Cc2nnnn2-c2ccc(Cl)cc2)CC1 | i | i
Cc1c(C)c2ccc(NC(=O)c3nc4ccccc4s3)cc2[nH]c1=O | i | .
Cn1c(=O)c2cc(C(=O)N3CCN(C(=O)c4ccco4)CC3)sc2n(C)c1=O | i | i
COc1ccc(-n2c(-c3ccccc3)cn3c4c(=O)n(CC(C)=O)c(=O)n(C)c4nc23)cc1 | . | i
COCCCn1c(NC(=O)Nc2ccccc2)c2ccccc2nc1=O | i | i
COC(=O)c1scc(-c2ccccc2)c1S(=O)(=O)N1CCN(Cc2ccccc2)CC1 | . | +
Cc1ccc(S(=O)(=O)CCCC(=O)Nc2ccccc2Oc2ccccc2)cc1 | i | +
CC(C)Oc1ccc(C=NCCC2(c3ccccc3)CCOC(C)(C)C2)cc1 (stereo unspecified) | . | i
O=C(CCCS(=O)(=O)c1ccc(Cl)cc1)Nc1nc(-c2cc([N+](=O)[O-])cs2)cs1 | . | i
CSc1ccccc1C(=O)N1CCN(c2ncnc3c2nnn3C)CC1 | i | i
COc1ccc(C)cc1-n1c(-c2ccccc2)cn2c3c(=O)n(CC(N)=O)c(=O)n(C)c3nc12 | . | i
O=C(NCC1(c2ccccc2)CCOCC1)c1cc2ccccc2oc1=O | i | .

Screens deposited in PubChem BioAssay by several laboratories.
